Reference: PubChem BioAssay AID1159580 (chemical genetic matrix, 2015)
Screen size: about 5,500 compounds; about 2,000 (36%) were called active. Inconclusive results (about 18%) are left out. Some of the results follow. A number with no mark means an inactive call. Cut-off read from the data, not from the text of the source: active = normalized growth mostly below about 0.91 (no sharp cut-off); inconclusive = no clear call, values can overlap the other calls; inactive = mostly above about 0.92.

Assay: chemical genetic growth profiling, strain panel (AID 1159580);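 note: tested at 20 µM; growth read once vehicle control cultures reached saturation at 30 °C; 1 = growth at the plate median or of vehicle wells; lower values mean less growth of the strain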
Conditions: S. cerevisiae deletion strains, growth OD
[1] = locus YCL061C, strain MRC1, hits give low values

## Cc1oc(C(C)(C)C)cc1C(=O)Nc1ccc([N+](=O)[O-])cc1
Locus YAL013W, strain DEP1, hits give low values
  normalized growth: 0.903 (active)
Locus YBR229C, strain ROT2, hits give low values
  normalized growth: 0.976
[1]
  normalized growth: 0.984
Locus YDL101C, strain DUN1, hits give low values
  normalized growth: 1.03
Locus YDR150W, strain NUM1, hits give low values
  normalized growth: 0.786 (active)
Locus YEL061C, strain CIN8, hits give low values
  normalized growth: 0.911
Locus YGR078C, strain PAC10, hits give low values
  normalized growth: 0.98
Locus YHR030C, strain SLT2, hits give low values
  normalized growth: 0.584 (active)
Locus YHR087W, strain rtc3, hits give low values
  normalized growth: 0.958
Locus YJR043C, strain POL32, hits give low values
  normalized growth: 0.966
Locus YJR075W, strain HOC1, hits give low values
  normalized growth: 0.974
Locus YLR039C, strain RIC1, hits give low values
  normalized growth: 0.678 (active)
Locus YLR058C, strain SHM2 (second series), hits give low values
  normalized growth: 0.992
Locus YLR085C, strain ARP6, hits give low values
  normalized growth: 0.813
Locus YLR262C, strain YPT6, hits give low values
  normalized growth: 0.786 (active)
Locus YML094W, strain GIM5, hits give low values
  normalized growth: 0.873
Locus YMR219W, strain ESC1, hits give low values
  normalized growth: 0.997
Locus YMR263W, strain SAP30, hits give low values
  normalized growth: 0.943
Locus YMR307W, strain GAS1, hits give low values
  normalized growth: 0.752
Locus YNL153C, strain GIM3, hits give low values
  normalized growth: 0.998
Locus YNL298W, strain CLA4 (second series), hits give low values
  normalized growth: 0.788 (active)
Locus YNL322C, strain KRE1, hits give low values
  normalized growth: 0.996
Locus YNR030W, strain Alg12, hits give low values
  normalized growth: 0.816 (active)
Locus YOL006C, strain TOP1, hits give low values
  normalized growth: 0.88
Locus YPL055C, strain LGE1, hits give low values
  normalized growth: 0.688 (active)
Locus YPL241C, strain CIN2, hits give low values
  normalized growth: 0.997
Locus YPR135W, strain CTF4, hits give low values
  normalized growth: 0.484 (active)

## COC(=O)C1=COC(OC2OC(CO)C(O)C(O)C2O)C2C(C)CC(=O)C12 (centres undefined)
Locus YAL021C, strain ccr4, hits give low values
  normalized growth: 1.03
Locus YAL026C, strain drs2, hits give low values
  normalized growth: 1.02
Locus YAL030W, strain snc1, hits give low values
  normalized growth: 1.03
Locus YBL061C, strain skt5, hits give low values
  normalized growth: 1.02
Locus YBR009C, strain hhf1, hits give low values
  normalized growth: 1.01
Locus YBR023C, strain chs3, hits give low values
  normalized growth: 1.03
Locus YBR171W, strain sec66, hits give low values
  normalized growth: 1.04
Locus YBR231C, strain swc5, hits give low values
  normalized growth: 1.04
Locus YBR279W, strain paf1, hits give low values
  normalized growth: 1.03
Locus YCL011C, strain gbp2, hits give low values
  normalized growth: 1.03
Locus YCL016C, strain dcc1, hits give low values
  normalized growth: 1.02
[1]
  normalized growth: 1.03
Locus YCL069W, strain vba3, hits give low values
  normalized growth: 1.03
Locus YCR088W, strain abp1, hits give low values
  normalized growth: 1.03
Locus YDL005C, strain med2, hits give low values
  normalized growth: 1.04
Locus YDL040C, strain nat1, hits give low values
  normalized growth: 1.03
Locus YDR001C, strain nth1, hits give low values
  normalized growth: 1.03
Locus YDR069C, strain doa4, hits give low values
  normalized growth: 1.02
Locus YDR137W, strain rgp1, hits give low values
  normalized growth: 1.07
Locus YDR159W, strain sac3, hits give low values
  normalized growth: 1.01
Locus YDR195W, strain ref2
  normalized growth: 1.02
Locus YDR297W, strain sur2, hits give low values
  normalized growth: 1.02
Locus YDR334W, strain swr1, hits give low values
  normalized growth: 1.03
Locus YDR335W, strain msn5, hits give low values
  normalized growth: 1.03
Locus YDR392W, strain spt3, hits give low values
  normalized growth: 0.935
Locus YEL003W, strain gim4, hits give low values
  normalized growth: 1.03
Locus YEL037C, strain rad23, hits give low values
  normalized growth: 1.02
Locus YEL061C, strain CIN8 (second series), hits give low values
  normalized growth: 1.03
Locus YER015W, strain faa2, hits give low values
  normalized growth: 1.04
Locus YER016W, strain bim1, hits give low values
  normalized growth: 1.04
Locus YER111C, strain swi4, hits give low values
  normalized growth: 1.03
Locus YER155C, strain BEM2 (second series), hits give low values
  normalized growth: 1.02
Locus YFR010W, strain ubp6, hits give low values
  normalized growth: 1.03
Locus YGL167C, strain pmr1, hits give low values
  normalized growth: 1.03
Locus YGL173C, strain kem1, hits give low values
  normalized growth: 1.03
Locus YGL227W, strain vid30, hits give low values
  normalized growth: 1.03
Locus YGL240W, strain doc1, hits give low values
  normalized growth: 1.02
Locus YGL253W, strain hxk2, hits give low values
  normalized growth: 1.05
Locus YHR013C, strain ard1, hits give low values
  normalized growth: 1.07
Locus YHR027C, strain rpn1, hits give low values
  normalized growth: 1.03
Locus YHR142W, strain chs7, hits give low values
  normalized growth: 1.04
Locus YJL092W, strain hpr5, hits give low values
  normalized growth: 1.03
Locus YJL095W, strain BCK1 (second series), hits give low values
  normalized growth: 1.03
Locus YJL115W, strain asf1, hits give low values
  normalized growth: 1.02
Locus YJL129C, strain trk1, hits give low values
  normalized growth: 1.06
Locus YJL154C, strain vps35, hits give low values
  normalized growth: 1.02
Locus YJL164C, strain tpk1, hits give low values
  normalized growth: 1.01
Locus YJL166W, strain qcr8, hits give low values
  normalized growth: 1.05
Locus YJL187C, strain SWE1, hits give low values
  normalized growth: 1.04
Locus YKL160W, strain elf1, hits give low values
  normalized growth: 1.04
Locus YKR026C, strain gcn3, hits give low values
  normalized growth: 1.03
Locus YKR091W, strain srl3, hits give low values
  normalized growth: 1.02
Locus YLL001W, strain dnm1, hits give low values
  normalized growth: 1.05
Locus YLL026W, hits give low values
  normalized growth: 1.02
Locus YLL041C, strain sdh2, hits give low values
  normalized growth: 1.02
Locus YLR027C, strain aat2, hits give low values
  normalized growth: 1.02
Locus YLR221C, strain rsa3, hits give low values
  normalized growth: 1.03
Locus YLR258W, strain gsy2, hits give low values
  normalized growth: 1.01
Locus YLR262C, strain YPT6 (second series), hits give low values
  normalized growth: 1.05
Locus YLR320W, strain mms22, hits give low values
  normalized growth: 1.04
Locus YLR342W, strain FKS1, hits give low values
  normalized growth: 1.03
Locus YLR357W, strain rsc2, hits give low values
  normalized growth: 1.05
Locus YLR370C, strain arc18, hits give low values
  normalized growth: 1.03
Locus YLR384C, strain iki3, hits give low values
  normalized growth: 1.02
Locus YML120C, strain ndi1, hits give low values
  normalized growth: 1.03
Locus YMR058W, strain fet3, hits give low values
  normalized growth: 1.03
Locus YMR125W, strain sto1, hits give low values
  normalized growth: 1.04
Locus YMR129W, hits give low values
  normalized growth: 1.03
Locus YMR205C, strain PFK2, hits give low values
  normalized growth: 1.05
Locus YMR231W, strain pep5, hits give low values
  normalized growth: 1.03
Locus YNL071W, strain lat1, hits give low values
  normalized growth: 1.04
Locus YNL209W, strain ssb2, hits give low values
  normalized growth: 1.02
Locus YNL248C, strain rpa49, hits give low values
  normalized growth: 1.06
Locus YNL322C, strain KRE1 (second series), hits give low values
  normalized growth: 1.03
Locus YNR049C, strain mso1, hits give low values
  normalized growth: 1.02
Locus YOR001W, strain rrp6, hits give low values
  normalized growth: 0.987
Locus YOR070C, strain gyp1, hits give low values
  normalized growth: 1.02
Locus YOR080W, strain dia2, hits give low values
  normalized growth: 1.02
Locus YOR083W, strain WHI5, hits give low values
  normalized growth: 1.04
Locus YOR106W, strain vam3, hits give low values
  normalized growth: 1.09
Locus YOR265W, strain rbl2, hits give low values
  normalized growth: 1.01
Locus YOR270C, strain vph1, hits give low values
  normalized growth: 1.11
Locus YOR290C, strain snf2, hits give low values
  normalized growth: 1.03
Locus YPL051W, strain arl3, hits give low values
  normalized growth: 1.04
Locus YPL078C, strain atp4, hits give low values
  normalized growth: 1.06
Locus YPL106C, strain sse1, hits give low values
  normalized growth: 1.01
Locus YPL240C, strain hsp82, hits give low values
  normalized growth: 1.02
